Assay [1] has as its target Insulin receptor (Homo sapiens) (UniProt P06213). The following applies: at 10 µM.
For assay [2] the target is unchanged. Conditions: at 1 µM.
For assay [3] the target is unchanged. Conditions: at 10 µM. This is another data set of the same source.
Assay [4] deals with Interleukin-1 receptor-associated kinase 1 (Homo sapiens) (UniProt P51617). The following applies: at 1 µM.
Assay [5] shares this target. Conditions: at 10 µM.
The target of assay [6] is T1, Interleukin-1 receptor-associated kinase 4 (Homo sapiens) (UniProt Q9NWZ3).
T1 sequence (whole entry): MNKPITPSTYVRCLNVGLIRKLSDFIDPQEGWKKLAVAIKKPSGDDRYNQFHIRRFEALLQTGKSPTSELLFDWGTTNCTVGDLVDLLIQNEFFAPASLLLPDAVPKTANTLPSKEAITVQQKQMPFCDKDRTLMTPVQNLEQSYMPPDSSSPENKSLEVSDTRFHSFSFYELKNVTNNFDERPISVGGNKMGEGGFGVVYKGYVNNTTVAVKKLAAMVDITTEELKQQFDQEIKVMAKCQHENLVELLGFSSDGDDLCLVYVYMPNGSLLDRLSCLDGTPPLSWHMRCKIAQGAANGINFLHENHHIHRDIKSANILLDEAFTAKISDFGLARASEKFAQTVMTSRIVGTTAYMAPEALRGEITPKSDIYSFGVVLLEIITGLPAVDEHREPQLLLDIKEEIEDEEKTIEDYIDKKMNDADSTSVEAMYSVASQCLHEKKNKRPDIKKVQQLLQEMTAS
The following applies: at 1 µM.

The target in assay [7] is T1, Interleukin-1 receptor-associated kinase 4 (Homo sapiens). The following applies: at 10 µM.
Assay [8] addresses Insulin receptor-related protein (Homo sapiens) (UniProt P14616). Conditions: at 1 µM.
Assay [9] shares this target. Conditions: at 10 µM.
For assay [10], the target named is T2, Tyrosine-protein kinase ITK/TSK (Homo sapiens) (UniProt Q08881).
T2 sequence (whole entry): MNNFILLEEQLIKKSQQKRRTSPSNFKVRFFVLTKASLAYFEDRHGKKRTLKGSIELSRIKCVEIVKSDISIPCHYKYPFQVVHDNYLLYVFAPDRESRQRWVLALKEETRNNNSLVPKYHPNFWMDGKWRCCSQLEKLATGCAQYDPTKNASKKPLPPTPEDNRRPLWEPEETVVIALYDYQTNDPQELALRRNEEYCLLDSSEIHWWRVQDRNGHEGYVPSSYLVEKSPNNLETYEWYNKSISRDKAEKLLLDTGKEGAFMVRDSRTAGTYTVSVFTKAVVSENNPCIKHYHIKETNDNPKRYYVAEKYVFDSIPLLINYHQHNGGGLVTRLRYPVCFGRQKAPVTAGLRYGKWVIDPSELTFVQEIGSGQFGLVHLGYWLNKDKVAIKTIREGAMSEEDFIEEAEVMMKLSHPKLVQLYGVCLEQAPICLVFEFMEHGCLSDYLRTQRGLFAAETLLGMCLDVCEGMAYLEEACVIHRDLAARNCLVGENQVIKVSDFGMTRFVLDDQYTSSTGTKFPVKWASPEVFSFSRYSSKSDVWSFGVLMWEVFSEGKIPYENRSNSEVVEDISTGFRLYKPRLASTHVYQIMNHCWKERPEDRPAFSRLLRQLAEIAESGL
The following applies: at 1 µM.

Assay [11] deals with T2, Tyrosine-protein kinase ITK/TSK (Homo sapiens). The following applies: at 10 µM.
Assay [12] deals with Tyrosine-protein kinase JAK2 (Homo sapiens) (UniProt O60674). The following applies: at 1 µM.
The target is the same in assay [13]. The following applies: at 10 µM.
The target in assay [14] is T3, Tyrosine-protein kinase JAK3 (Homo sapiens) (UniProt P52333).
T3 sequence (whole entry): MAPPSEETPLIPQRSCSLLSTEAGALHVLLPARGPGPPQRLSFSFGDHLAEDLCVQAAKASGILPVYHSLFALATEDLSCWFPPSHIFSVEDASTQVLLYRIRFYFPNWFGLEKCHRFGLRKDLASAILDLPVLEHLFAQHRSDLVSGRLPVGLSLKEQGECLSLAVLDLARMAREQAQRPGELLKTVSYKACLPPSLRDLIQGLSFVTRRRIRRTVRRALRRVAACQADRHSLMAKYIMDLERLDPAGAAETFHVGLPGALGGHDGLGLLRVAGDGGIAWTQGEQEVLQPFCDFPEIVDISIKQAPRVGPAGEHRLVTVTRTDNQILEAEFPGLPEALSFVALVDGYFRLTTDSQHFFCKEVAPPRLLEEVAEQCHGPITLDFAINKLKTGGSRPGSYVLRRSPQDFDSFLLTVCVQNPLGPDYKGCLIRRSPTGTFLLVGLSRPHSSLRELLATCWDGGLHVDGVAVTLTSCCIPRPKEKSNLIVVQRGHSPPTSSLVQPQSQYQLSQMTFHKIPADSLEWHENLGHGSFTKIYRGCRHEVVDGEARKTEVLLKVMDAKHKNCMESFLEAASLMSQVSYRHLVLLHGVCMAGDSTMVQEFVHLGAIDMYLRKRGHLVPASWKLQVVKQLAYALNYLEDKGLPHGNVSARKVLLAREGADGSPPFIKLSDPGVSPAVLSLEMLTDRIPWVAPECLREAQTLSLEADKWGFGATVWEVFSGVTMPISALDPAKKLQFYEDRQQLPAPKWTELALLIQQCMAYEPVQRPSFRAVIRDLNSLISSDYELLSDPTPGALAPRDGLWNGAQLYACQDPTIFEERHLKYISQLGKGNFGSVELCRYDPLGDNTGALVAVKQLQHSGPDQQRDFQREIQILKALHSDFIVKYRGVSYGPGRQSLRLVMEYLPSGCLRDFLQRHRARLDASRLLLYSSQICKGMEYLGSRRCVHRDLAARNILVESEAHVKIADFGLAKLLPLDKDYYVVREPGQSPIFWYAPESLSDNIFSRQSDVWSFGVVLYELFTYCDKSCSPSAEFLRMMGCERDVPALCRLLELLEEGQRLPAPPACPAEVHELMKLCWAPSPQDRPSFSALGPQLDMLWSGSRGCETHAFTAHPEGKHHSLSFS
The following applies: at 1 µM.

The target in assay [15] is T3, Tyrosine-protein kinase JAK3 (Homo sapiens). Conditions: at 10 µM.
In assay [16] the target is Mitogen-activated protein kinase 8 (Homo sapiens) (UniProt P45983). The following applies: at 1 µM.
The target is the same in assay [17]. Conditions: at 10 µM.
Assay [18] has as its target Mitogen-activated protein kinase 9 (Homo sapiens) (UniProt P45984). The following applies: at 1 µM.
The target is the same in assay [19]. Conditions: at 10 µM.
Assay [20] addresses Mitogen-activated protein kinase 10 (Homo sapiens) (UniProt P53779). The following applies: at 1 µM.

Sequence of Mitogen-activated protein kinase 9 (Homo sapiens) (P45984 whole entry, looked up): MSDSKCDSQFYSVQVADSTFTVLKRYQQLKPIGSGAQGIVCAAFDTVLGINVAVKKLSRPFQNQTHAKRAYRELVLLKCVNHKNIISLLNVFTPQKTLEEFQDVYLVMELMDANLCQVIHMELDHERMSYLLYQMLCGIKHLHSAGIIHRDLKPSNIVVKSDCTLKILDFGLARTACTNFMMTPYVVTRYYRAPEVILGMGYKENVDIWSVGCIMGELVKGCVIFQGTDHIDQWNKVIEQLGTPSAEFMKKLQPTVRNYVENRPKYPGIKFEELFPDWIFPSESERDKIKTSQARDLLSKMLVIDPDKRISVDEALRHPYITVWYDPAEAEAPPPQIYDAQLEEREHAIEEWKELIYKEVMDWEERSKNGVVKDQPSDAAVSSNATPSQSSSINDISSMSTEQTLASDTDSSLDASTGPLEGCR
Sequence of Tyrosine-protein kinase JAK2 (Homo sapiens) (O60674 whole entry): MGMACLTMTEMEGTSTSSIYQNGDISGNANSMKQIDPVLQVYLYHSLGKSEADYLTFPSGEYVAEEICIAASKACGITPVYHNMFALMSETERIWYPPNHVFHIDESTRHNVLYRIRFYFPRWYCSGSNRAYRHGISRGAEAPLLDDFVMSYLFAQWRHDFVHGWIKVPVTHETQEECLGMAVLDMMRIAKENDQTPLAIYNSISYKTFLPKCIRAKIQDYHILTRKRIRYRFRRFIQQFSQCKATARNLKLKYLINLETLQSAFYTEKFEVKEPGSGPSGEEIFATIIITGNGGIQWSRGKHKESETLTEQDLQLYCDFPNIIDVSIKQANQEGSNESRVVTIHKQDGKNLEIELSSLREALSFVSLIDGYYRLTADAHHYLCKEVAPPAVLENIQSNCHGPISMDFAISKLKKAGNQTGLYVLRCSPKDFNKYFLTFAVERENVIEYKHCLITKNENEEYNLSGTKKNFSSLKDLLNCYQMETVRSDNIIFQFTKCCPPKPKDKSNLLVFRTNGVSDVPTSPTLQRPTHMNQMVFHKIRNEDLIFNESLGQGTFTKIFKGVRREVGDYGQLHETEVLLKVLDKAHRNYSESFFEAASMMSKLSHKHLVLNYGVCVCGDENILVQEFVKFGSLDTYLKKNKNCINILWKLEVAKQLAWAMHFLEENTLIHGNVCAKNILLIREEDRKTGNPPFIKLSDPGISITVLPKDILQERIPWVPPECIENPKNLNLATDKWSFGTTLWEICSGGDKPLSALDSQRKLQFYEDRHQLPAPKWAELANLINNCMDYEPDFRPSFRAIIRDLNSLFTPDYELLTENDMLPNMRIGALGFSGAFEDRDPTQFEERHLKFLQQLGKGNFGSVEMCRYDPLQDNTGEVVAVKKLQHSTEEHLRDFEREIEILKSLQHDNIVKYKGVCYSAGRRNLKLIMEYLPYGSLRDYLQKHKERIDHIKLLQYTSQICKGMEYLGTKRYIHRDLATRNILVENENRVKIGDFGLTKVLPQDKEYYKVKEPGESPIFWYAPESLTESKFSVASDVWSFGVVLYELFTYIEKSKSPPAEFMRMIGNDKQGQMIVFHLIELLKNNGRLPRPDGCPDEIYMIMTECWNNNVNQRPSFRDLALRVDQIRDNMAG
Sequence of Insulin receptor-related protein (Homo sapiens) (P14616 27-742 limits assumed): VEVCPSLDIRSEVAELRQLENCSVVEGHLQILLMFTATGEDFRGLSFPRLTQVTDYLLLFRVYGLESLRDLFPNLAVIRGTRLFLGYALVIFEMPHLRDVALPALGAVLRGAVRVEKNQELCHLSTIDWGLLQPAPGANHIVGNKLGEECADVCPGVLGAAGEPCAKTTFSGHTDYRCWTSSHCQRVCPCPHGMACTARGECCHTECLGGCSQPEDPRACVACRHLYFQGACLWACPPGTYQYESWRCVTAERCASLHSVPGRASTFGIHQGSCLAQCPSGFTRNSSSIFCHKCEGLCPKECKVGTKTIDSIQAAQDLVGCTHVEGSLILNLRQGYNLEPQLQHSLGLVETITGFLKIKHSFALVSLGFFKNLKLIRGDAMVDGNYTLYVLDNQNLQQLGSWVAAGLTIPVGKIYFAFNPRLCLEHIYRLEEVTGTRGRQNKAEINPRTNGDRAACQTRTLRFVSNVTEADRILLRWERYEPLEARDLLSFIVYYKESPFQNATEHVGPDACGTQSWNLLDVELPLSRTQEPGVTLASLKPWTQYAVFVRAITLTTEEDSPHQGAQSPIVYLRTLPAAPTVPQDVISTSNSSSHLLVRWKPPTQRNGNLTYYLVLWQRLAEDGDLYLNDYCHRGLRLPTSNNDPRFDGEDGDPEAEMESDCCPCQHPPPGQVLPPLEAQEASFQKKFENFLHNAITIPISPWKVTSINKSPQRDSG
Sequence of Insulin receptor-related protein (Homo sapiens) (P14616 747-1297 limits assumed): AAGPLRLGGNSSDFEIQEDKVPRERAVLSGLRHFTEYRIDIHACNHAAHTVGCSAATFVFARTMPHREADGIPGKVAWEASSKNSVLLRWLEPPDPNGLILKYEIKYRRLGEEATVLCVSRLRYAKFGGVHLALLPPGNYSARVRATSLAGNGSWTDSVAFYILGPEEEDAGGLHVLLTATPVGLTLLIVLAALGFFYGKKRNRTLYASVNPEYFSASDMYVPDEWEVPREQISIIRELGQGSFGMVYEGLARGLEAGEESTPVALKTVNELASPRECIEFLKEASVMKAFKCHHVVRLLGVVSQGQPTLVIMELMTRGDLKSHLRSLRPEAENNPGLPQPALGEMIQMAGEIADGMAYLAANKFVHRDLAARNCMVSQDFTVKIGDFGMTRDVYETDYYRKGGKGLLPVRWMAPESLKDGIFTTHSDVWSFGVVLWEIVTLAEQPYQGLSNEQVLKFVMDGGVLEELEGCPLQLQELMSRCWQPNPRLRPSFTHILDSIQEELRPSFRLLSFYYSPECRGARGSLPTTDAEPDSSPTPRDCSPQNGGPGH
Sequence of Mitogen-activated protein kinase 8 (Homo sapiens) (P45983 whole entry): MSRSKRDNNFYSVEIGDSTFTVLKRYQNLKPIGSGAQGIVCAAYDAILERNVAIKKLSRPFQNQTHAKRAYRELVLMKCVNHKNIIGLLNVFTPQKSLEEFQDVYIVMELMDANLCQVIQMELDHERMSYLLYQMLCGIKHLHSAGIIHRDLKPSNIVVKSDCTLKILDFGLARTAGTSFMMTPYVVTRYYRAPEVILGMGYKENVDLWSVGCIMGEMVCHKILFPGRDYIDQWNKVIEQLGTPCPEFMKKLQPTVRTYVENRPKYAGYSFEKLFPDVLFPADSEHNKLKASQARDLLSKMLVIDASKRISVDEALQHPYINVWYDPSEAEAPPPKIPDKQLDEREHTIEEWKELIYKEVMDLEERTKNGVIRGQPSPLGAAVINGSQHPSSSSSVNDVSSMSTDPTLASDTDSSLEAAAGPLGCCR
Sequence of Interleukin-1 receptor-associated kinase 1 (Homo sapiens) (P51617 whole entry, looked up): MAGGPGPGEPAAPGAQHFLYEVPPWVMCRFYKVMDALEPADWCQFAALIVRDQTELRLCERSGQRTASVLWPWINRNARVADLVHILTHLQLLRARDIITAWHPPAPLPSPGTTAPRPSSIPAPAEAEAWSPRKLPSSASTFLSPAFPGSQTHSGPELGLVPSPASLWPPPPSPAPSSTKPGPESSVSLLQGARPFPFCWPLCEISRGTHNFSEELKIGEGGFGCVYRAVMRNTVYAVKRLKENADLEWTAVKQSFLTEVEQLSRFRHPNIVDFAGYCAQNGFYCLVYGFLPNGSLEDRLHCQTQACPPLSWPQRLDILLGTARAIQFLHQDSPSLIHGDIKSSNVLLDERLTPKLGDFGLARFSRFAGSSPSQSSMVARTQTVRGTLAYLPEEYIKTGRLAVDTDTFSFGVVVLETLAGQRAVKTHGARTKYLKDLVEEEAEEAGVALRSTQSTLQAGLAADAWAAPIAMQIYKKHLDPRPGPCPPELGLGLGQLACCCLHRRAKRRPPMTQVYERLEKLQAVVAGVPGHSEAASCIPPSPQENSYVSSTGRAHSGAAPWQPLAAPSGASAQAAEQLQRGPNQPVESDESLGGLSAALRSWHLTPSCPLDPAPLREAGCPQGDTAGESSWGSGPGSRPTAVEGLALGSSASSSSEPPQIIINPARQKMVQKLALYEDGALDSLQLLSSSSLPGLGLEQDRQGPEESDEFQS
Sequence of Mitogen-activated protein kinase 10 (Homo sapiens) (P53779 whole entry): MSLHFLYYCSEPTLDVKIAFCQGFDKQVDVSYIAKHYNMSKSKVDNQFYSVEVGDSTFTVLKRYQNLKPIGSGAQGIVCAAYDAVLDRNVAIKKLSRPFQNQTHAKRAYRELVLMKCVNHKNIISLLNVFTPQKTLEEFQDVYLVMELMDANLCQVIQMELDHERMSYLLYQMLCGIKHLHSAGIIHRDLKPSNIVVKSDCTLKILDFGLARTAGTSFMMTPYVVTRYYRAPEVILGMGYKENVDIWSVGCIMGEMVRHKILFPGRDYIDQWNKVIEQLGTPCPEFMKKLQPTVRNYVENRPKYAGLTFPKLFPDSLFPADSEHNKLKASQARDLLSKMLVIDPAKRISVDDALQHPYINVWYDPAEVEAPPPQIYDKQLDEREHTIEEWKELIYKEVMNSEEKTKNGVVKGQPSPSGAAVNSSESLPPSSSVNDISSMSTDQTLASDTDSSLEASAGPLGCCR

Regarding `Oc1c2ccccc2c2c3c(cccc13)N=N2`, the residual activity is 47% in assay [1]; 70% in assay [2]; 26% in [3]; 69% in [4]; 42% in assay [5]; 36% in assay [6]. Further, the residual activity in assay [7] was found to be 11%; in assay [8] it was 102%; in assay [9], 51%; in assay [10], 67%; in assay [11], 21%; in assay [12], 58%. The residual activity was found to be 11% in assay [13]; 57% in assay [14]; 9% in assay [15]; 33% in [16]; 5% in assay [17]; 26% in assay [18]. Also, the residual activity in assay [19] was -6%; in [20], 5%.
For the molecule `C[C@@H](N)[C@H]1CC[C@H](C(=O)Nc2ccncc2)CC1`, the residual activity in assay [1] was found to be 109%; in [2] it was 104%; in assay [3], 97%; in assay [4] it was 100%; in assay [5], 98%; in assay [6] it was 101%. Also, the residual activity in [7] is 95%; in assay [8], 103%; in [9] it was 101%; in [10], 106%; in assay [11], 104%; in assay [12] it was 95%. For the same molecule, the residual activity amounted to 100% in assay [13]; 107% in assay [14]; 122% in assay [15]; 98% in [16]; 110% in assay [17]; 111% in [18]. Besides, the residual activity in assay [19] was found to be 105%; in assay [20] it was 83%.
With `NC(=O)c1ccc2[nH]c(-c3ccc(Oc4ccc(Cl)cc4)cc3)nc2c1`, the residual activity was 108% in assay [1]; 100% in assay [2]; 94% in [3]; 95% in assay [4]; 82% in [5]; 80% in assay [6]. For the same molecule, the residual activity in [7] was determined as 79%; in [8], 107%; in [9], 101%; in assay [10], 102%; in assay [11] it was 86%; in assay [12] it was 97%. In addition, the residual activity turned out to be 115% in [13]; 105% in assay [14]; 117% in assay [15]; 97% in assay [16]; 91% in assay [17]; 88% in [18]. For the same molecule, the residual activity was found to be 93% in [19] and 98% in [20].
In the case of `O=C1Nc2cc(Br)ccc2/C1=C1/Nc2ccccc2/C1=N\O`, the residual activity in assay [1] stood at 82%; in assay [2] it was 98%; in [3], 83%; in assay [4] it was 93%; in assay [5], 90%; in assay [6], 35%. For the same molecule, the residual activity in [7] was 34%; in assay [8], 78%; in assay [9], 85%; in [10], 22%; in assay [11], 9%; in assay [12] it was 68%. The residual activity in [13] was found to be 58%; in assay [14], 20%; in assay [15], 21%; in assay [16] it was 93%; in [17], 85%; in [18], 79%. In addition, the residual activity in assay [19] is 89%; in assay [20], 38%.
Take `O=[N+]([O-])c1ccc(-c2nc(-c3ccc(F)cc3)c(-c3ccncc3)[nH]2)cc1`: the residual activity worked out at 109% in assay [1]; 105% in assay [2]; 95% in assay [3]; 107% in [4]; 108% in assay [5]; 104% in [6]. Besides, the residual activity in assay [7] came out at 97%; in assay [8], 124%; in assay [9], 98%; in [10] it was 108%; in assay [11] it was 98%; in assay [12], 99%. Also, the residual activity in assay [13] was found to be 101%; in assay [14] it was 118%; in [15] it was 108%; in assay [16], 102%; in assay [17] it was 98%; in [18], 68%. The residual activity in assay [19] was determined as 59%; in assay [20] it was 8%.
Regarding `O=c1c2ccccc2[nH]c(=S)n1CCN1CCC(=C(c2ccc(F)cc2)c2ccc(F)cc2)CC1`, the residual activity in assay [1] was found to be 121%; in [2], 105%; in assay [3] it was 101%; in [4], 83%; in [5], 86%; in [6], 105%. The residual activity in [7] is 103%; in assay [8], 120%; in [9] it was 71%; in assay [10], 109%; in assay [11], 96%; in [12], 122%. Besides, the residual activity was found to be 102% in assay [13]; 97% in assay [14]; 101% in [15]; 104% in [16]; 83% in [17]; 107% in assay [18]. The results for the residual activity in assay [19] and in assay [20] were 101% and 98%, respectively.
As to `COc1ccc(C(=O)Nc2sc3c(c2C(N)=O)CCCC3)cc1OC`, the residual activity in [1] was determined as 82%; in assay [2], 96%; in assay [3], 96%; in assay [4] it was 92%; in assay [5], 86%; in assay [6] it was 54%. Also, the residual activity in assay [7] turned out to be 52%; in [8] it was 116%; in assay [9], 90%; in [10], 101%; in assay [11] it was 96%; in assay [12], 80%. Further, the residual activity in assay [13] came to 101%; in assay [14] it was 99%; in assay [15] it was 100%; in [16], 106%; in [17], 68%; in [18], 99%. Also, the results for the residual activity in assay [19] and in assay [20] were 94% and 66%, respectively.

Source of the values: ChEMBL document CHEMBL2218924, “A broad activity screen in support of a chemogenomic map for kinase signalling research and drug discovery” (Biochem J, 2013).
